# Measurements as given in PubChem BioAssay (NCI).
# Where “and” joins values, the source holds several entries; their conditions need not be identical. Identical values can stand only once. About 83,000 compounds went through this panel and 20% of them were active in at least one assay; those are over-represented in the sample as a whole.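 How to read the values: 0–100, growth inhibition (40 = 60% inhibited); 0, no net growth; -100 to 0, cell death (-40 = 40% of starting cells died; -100 = all dead).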 Calls of active or inactive are those of the source. How the source made its calls: active means growth percent below 10; inactive means the rest.
# Columns and labels:
# Assay in all cases: NCI-60 one-dose screen, 48 h (100 = growth as untreated, 0 = no growth, -100 = all killed)
# [1] = test system: NCI-H23 lung
# [2] = test system: NCI-H226 lung
# [3] = test system: NCI-H322M lung
# [4] = test system: HOP-62 NSCLC
# [5] = test system: HOP-92 NSCLC
# [6] = test system: NCI-H522 lung
# [7] = test system: A549/ATCC NSCLC
# [8] = test system: 786-0 renal
# [9] = test system: DU-145 prostate
# [10] = test system: K-562 leukemia
# [11] = test system: MALME-3M melanoma
# [12] = test system: MDA-MB-231 breast
# [13] = test system: RXF 393 renal
# [14] = test system: SF-268 CNS
# [15] = test system: SF-295 CNS
# [16] = test system: SF-539 CNS
# [17] = test system: UACC-257 melanoma
# [18] = test system: M14 melanoma
# [19] = test system: NCI-H460 lung; conditions: 10 µM
compound,measurement,setting,value
Cn1c2nc3ccccc3c-2nc2ccccc21,growth,[1]; 10 µM,94.1% (inactive) and 91.3% (inactive)
same,growth,[2]; 10 µM,104% (inactive)
same,growth,[3]; 10 µM,99.7% (inactive) and 88.7% (inactive)
same,growth,[4]; 10 µM,80.5% (inactive) and 85.1% (inactive)
same,growth,[5]; 10 µM,77.6% (inactive) and 79.1% (inactive)
same,growth,[6]; 10 µM,102% (inactive) and 87.8% (inactive)
same,growth,[7]; 10 µM,96.1% (inactive) and 86.3% (inactive)
same,growth,[8]; 10 µM,96.6% (inactive) and 94.4% (inactive)
same,growth,[9]; 10 µM,94.4% (inactive) and 95.7% (inactive)
same,growth,[10]; 10 µM,121% (inactive) and 94.7% (inactive)
same,growth,[11]; 10 µM,116% (inactive) and 115% (inactive)
same,growth,[12]; 10 µM,79.9% (inactive) and 83.8% (inactive)
same,growth,[13]; 10 µM,91% (inactive) and 90.7% (inactive)
same,growth,[14]; 10 µM,97% (inactive) and 97.7% (inactive)
same,growth,[15]; 10 µM,96.8% (inactive) and 107% (inactive)
same,growth,[16]; 10 µM,92.2% (inactive) and 77.2% (inactive)
same,growth,[17]; 10 µM,108% (inactive) and 94.5% (inactive)
same,growth,[18]; 10 µM unless noted,108% (inactive) and 100% (inactive)
O=C1C(Cl)=C(Cl)C(Cl)(Cl)C(Cl)C1(Cl)Cl (stereo not drawn),growth,[1]; 10 µM,106% (inactive)
same,growth,[2]; 10 µM,105% (inactive)
same,growth,[3]; 10 µM,103% (inactive)
same,growth,[4]; 10 µM,98.5% (inactive)
same,growth,[5]; 10 µM,104% (inactive)
same,growth,[6]; 10 µM,89.3% (inactive)
same,growth,[7]; 10 µM,105% (inactive)
same,growth,[8]; 10 µM,102% (inactive)
same,growth,[9]; 10 µM,114% (inactive)
same,growth,[10]; 10 µM,102% (inactive)
same,growth,[11]; 10 µM,99.9% (inactive)
same,growth,[12]; 10 µM,96.2% (inactive)
same,growth,[13]; 10 µM,116% (inactive)
same,growth,[14]; 10 µM,108% (inactive)
same,growth,[15]; 10 µM,94.5% (inactive)
same,growth,[16]; 10 µM,96.2% (inactive)
same,growth,[17]; 10 µM,110% (inactive)
same,growth,[18]; 10 µM unless noted,103% (inactive)
CC(=O)O[C@H]1C(=O)[C@@]2(C)[C@H]([C@H](OC(=O)c3ccccc3)[C@]3(O)C[C@H](OC(=O)[C@H](O)[C@@H](NC(=O)c4ccccc4)c4ccccc4)C(C)=C1C3(C)C)[C@]1(OC(C)=O)CO[C@@H]1C[C@@H]2O,growth,[1]; 0.01 µM,24.1% (inactive)
same,growth,[1]; 2.5 µM,23.2% (inactive)
same,growth,[1]; 5 µM,30.5% (inactive)
same,growth,[1]; 10 µM,40.3% (inactive) and 34.8% (inactive)
same,growth,[2]; 0.01 µM,67.6% (inactive)
same,growth,[2]; 2.5 µM,27.4% (inactive)
same,growth,[2]; 5 µM,32.1% (inactive)
same,growth,[2]; 10 µM,77.4% (inactive) and 31% (inactive)
same,growth,[3]; 0.01 µM,53.8% (inactive)
same,growth,[3]; 2.5 µM,30.7% (inactive)
same,growth,[3]; 5 µM,30.1% (inactive)
same,growth,[3]; 10 µM,21.2% (inactive) and 30.1% (inactive)
same,growth,[4]; 0.01 µM,48.2% (inactive)
same,growth,[4]; 2.5 µM,12.5% (inactive)
same,growth,[4]; 5 µM,15.4% (inactive)
same,growth,[4]; 10 µM,30.7% (inactive) and 6.92% (active)
same,growth,[5]; 0.01 µM,53.2% (inactive)
same,growth,[5]; 2.5 µM,32.9% (inactive)
same,growth,[5]; 5 µM,42.7% (inactive)
same,growth,[5]; 10 µM,37.4% (inactive)
same,growth,[6]; 0.01 µM,22.1% (inactive)
same,growth,[6]; 2.5 µM,-12.4% (active)
same,growth,[6]; 5 µM,1.57% (active)
same,growth,[6]; 10 µM,-16.2% (active) and 11.8% (inactive)
same,growth,[7]; 0.01 µM,31.4% (inactive)
same,growth,[7]; 2.5 µM,18.5% (inactive)
same,growth,[7]; 5 µM,21.2% (inactive)
same,growth,[7]; 10 µM,47.3% (inactive) and 29.9% (inactive)
same,growth,[8]; 0.01 µM,51.7% (inactive)
same,growth,[8]; 2.5 µM,17.7% (inactive)
same,growth,[8]; 5 µM,31% (inactive)
same,growth,[8]; 10 µM,42.2% (inactive) and 42.3% (inactive)
same,growth,[9]; 0.01 µM,-35.7% (active)
same,growth,[9]; 2.5 µM,-5.74% (active)
same,growth,[9]; 5 µM,-7.54% (active)
same,growth,[9]; 10 µM,-49.5% (active) and -4.6% (active)
same,growth,[10]; 0.01 µM,10.7% (inactive)
same,growth,[10]; 2.5 µM,5.83% (active)
same,growth,[10]; 5 µM,6.14% (active)
same,growth,[10]; 10 µM,-6.92% (active) and 5.96% (active)
same,growth,[11]; 0.01 µM,52.3% (inactive)
same,growth,[11]; 2.5 µM,51.7% (inactive)
same,growth,[11]; 5 µM,61.6% (inactive)
same,growth,[11]; 10 µM,52.5% (inactive) and 62.6% (inactive)
same,growth,[12]; 0.01 µM,49.4% (inactive)
same,growth,[12]; 2.5 µM,-6.11% (active)
same,growth,[12]; 5 µM,2.87% (active)
same,growth,[12]; 10 µM,29.1% (inactive) and 5.06% (active)
same,growth,[13]; 0.01 µM,1.22% (active)
same,growth,[13]; 2.5 µM,-29.4% (active)
same,growth,[13]; 5 µM,-25.8% (active)
same,growth,[13]; 10 µM,28.9% (inactive) and -25.2% (active)
same,growth,[14]; 0.01 µM,42.1% (inactive)
same,growth,[14]; 2.5 µM,27.2% (inactive)
same,growth,[14]; 5 µM,29.5% (inactive)
same,growth,[14]; 10 µM,37.1% (inactive) and 36.3% (inactive)
same,growth,[15]; 0.01 µM,55.9% (inactive)
same,growth,[15]; 2.5 µM,2.61% (active)
same,growth,[15]; 5 µM,3.25% (active)
same,growth,[15]; 10 µM,9.92% (active) and 1.83% (active)
same,growth,[16]; 0.01 µM,-15.1% (active)
same,growth,[16]; 2.5 µM,-28.7% (active)
same,growth,[16]; 5 µM,-33.8% (active)
same,growth,[16]; 10 µM,-14.3% (active) and -16.1% (active)
same,growth,[17]; 0.01 µM,14.6% (inactive)
same,growth,[17]; 2.5 µM,48.7% (inactive)
same,growth,[17]; 5 µM,59.6% (inactive)
same,growth,[17]; 10 µM,26.9% (inactive) and 65% (inactive)
same,growth,[18]; 2.5 µM,-1.65% (active)
same,growth,[18]; 5 µM,19.5% (inactive)
same,growth,[18]; 10 µM,24.9% (inactive) and 24.5% (inactive)
N#CC(=C1C=CC(=NO)C=C1)c1ccccc1,growth,[1]; 10 µM,35.3% (inactive)
same,growth,[2]; 10 µM,44.5% (inactive)
same,growth,[3]; 10 µM,66.3% (inactive)
same,growth,[4]; 10 µM,6.93% (active)
same,growth,[19],1.48% (active)
same,growth,[5]; 10 µM,-7.52% (active)
same,growth,[6]; 10 µM,39% (inactive)
same,growth,[7]; 10 µM,34% (inactive)
same,growth,[8]; 10 µM,6.67% (active)
same,growth,[9]; 10 µM,-66.7% (active)
same,growth,[10]; 10 µM,11.9% (inactive)
same,growth,[11]; 10 µM,59.1% (inactive)
same,growth,[12]; 10 µM,-4.14% (active)
same,growth,[14]; 10 µM,-24% (active)
same,growth,[15]; 10 µM,19.6% (inactive)
same,growth,[16]; 10 µM,-58.7% (active)
same,growth,[17]; 10 µM,65.6% (inactive)
same,growth,[18]; 10 µM unless noted,-36.5% (active)
CC1CCC2(C(=O)O)CCC3(C)C(=CCC4C5(C)CC(O)C(O)C(C)(CO)C5C(O)CC43C)C2C1C (stereo not drawn),growth,[1]; 10 µM,94.6% (inactive)
same,growth,[2]; 10 µM,115% (inactive)
same,growth,[3]; 10 µM,98.7% (inactive)
same,growth,[4]; 10 µM,111% (inactive)
same,growth,[5]; 10 µM,79% (inactive)
same,growth,[6]; 10 µM,87.9% (inactive)
same,growth,[7]; 10 µM,27% (inactive)
same,growth,[8]; 10 µM,110% (inactive)
same,growth,[9]; 10 µM,110% (inactive)
same,growth,[10]; 10 µM,106% (inactive)
same,growth,[11]; 10 µM,103% (inactive)
same,growth,[12]; 10 µM,107% (inactive)
same,growth,[13]; 10 µM,26.2% (inactive)
same,growth,[14]; 10 µM,111% (inactive)
same,growth,[15]; 10 µM,112% (inactive)
same,growth,[16]; 10 µM,99.6% (inactive)
same,growth,[17]; 10 µM,93.7% (inactive)
same,growth,[18]; 10 µM unless noted,53.9% (inactive)
